Measured values taken from PubChem BioAssay.
The source made the active and inactive calls.

Tests used:
[1] = small molecules captured by biotinylated probe aFSTL3 – biochemical, small-molecule microarray, fluorescence 635/667, stem cell growth factor project, primary screen (AID 1064); conditions: higher = more signal;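 also: measures binding of the biotinylated anti-FSTL3 antibody to printed compounds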
[2] = binders from COS7 lysate, DM2A8 probe, primary screen, torsin A project, cell lysate, small-molecule microarray, fluorescence 635/667 (AID 1065); conditions: higher = more signal, COS7 lysate expressing mutant human TOR1A
[3] = small molecules captured by biotinylated probe aFGF2 – biochemical, small-molecule microarray, fluorescence 635/667, stem cell growth factor project, primary screen (AID 1067); conditions: higher = more signal;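 also: measures binding of biotinylated aFGF2 protein to printed compounds on slides; z-score merges feature fluorescence and signal-to-noise across triplicate slides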
[4] = small molecules captured by biotinylated probe aFGF10 – biochemical, small-molecule microarray, fluorescence 635/667, stem cell growth factor project, primary screen (AID 1071); conditions: higher = more signal;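 also: score merges 667 nm spot intensity and signal to noise from triplicate slides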
[5] = target: Neurogenic locus notch homolog protein 2 (Homo sapiens) (UniProt Q04721); assay: small molecules binding Notch2 protein – biochemical, small-molecule microarray, 635 nm fluorescence, stem cell growth factors, primary screen (AID 1073); conditions: higher = more signal
[6] = target: Pro-neuregulin-1, membrane-bound isoform (Homo sapiens) (UniProt Q02297); assay: small molecules binding neuregulin-1 protein – biochemical, small-molecule microarray, fluorescence 635/667, psychiatric disease protein project, primary screen (AID 1075); conditions: NRG1 binding, 635 nm fluorescence, higher = more signal;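 also: score combines 667 nm spot fluorescence with signal to noise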
[7] = tested on: Neuregulin-1 EGF-like domain; assay: small molecules binding NRG1 EGF domain – biochemical, small-molecule microarray, 635 nm fluorescence, primary screen (AID 1081); conditions: higher = more signal;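 also: binding of the protein to compounds printed on small-molecule microarray slides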
[8] = FRG1 expression reporter modulators in myotubes – cell-based, C2C12 myotubes, firefly/Renilla luciferase, luminescence, FRG1 inhibition for FSHD, primary screen (AID 1084); conditions: FRG1 promoter luciferase, higher = more signal, called active from +8 up or from −8 down
[9] = small molecules captured by biotinylated probe aFST – biochemical, small-molecule microarray, fluorescence 635/667, stem cell growth factor project, primary screen (AID 1086); conditions: higher = more signal;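 also: score merges 667 nm fluorescence with signal-to-noise of each printed compound spot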
[10] = binders of probe aHhip on microarray, primary screen, stem cell growth factor project, biochemical, small-molecule microarray, fluorescence 635/667 (AID 1087); conditions: higher = more signal;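 also: score merges spot fluorescence at 667nm with spot signal to noise ratio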
[11] = tested on: PRMT1 (protein arginine N-methyltransferase 1); assay: small molecules binding arginine methyltransferase PRMT1 – biochemical, small-molecule microarray, 635 nm fluorescence, primary screen (AID 1088); conditions: higher = more signal;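 also: binding of Prmt1 protein to compounds spotted on small-molecule microarray slides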
[12] = growth effects on S. cerevisiae YJM789 – YJM789 clinical isolate, OD600, 24 h, basal, primary screen (AID 1089); conditions: higher = more signal, called active from +8 up or from −8 down;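 also: growth of clinical yeast isolate S. cerevisiae YJM 789 seeded 1000 cells per well; test concentration not given here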
[13] = S. pombe growth modifiers, basal conditions – strain 972, OD600, 24 h, no modulator, primary screen (AID 1090);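 also: basal condition with compound alone and no growth modifier present; test concentration not given here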; conditions: S. pombe 972 growth, higher = more signal, called active from +8 up or from −8 down
[14] = budding yeast growth modifiers under rapamycin – strain BY4716, OD600, 96 h, primary screen (AID 1091); also: test concentration not given here; conditions: S. cerevisiae BY4716 + rapamycin, higher = more signal, called active from +8 up or from −8 down
[15] = target: Torsin-1A-interacting protein 2 (Homo sapiens) (UniProt Q8NFQ8); assay: small molecules binding lysate-expressed LULL1 – cell lysate, human LULL1 lysate, 635/667 nm fluorescence, primary screen (AID 1092); conditions: small-molecule microarray, hLULL1 lysate binding, 635 nm fluorescence; higher = more signal;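 also: probe is lysate of COS7 cells overexpressing human LULL1; score merges per-feature 667 nm fluorescence with signal-to-noise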
[16] = optical density change of DRC41 E. coli – strain DRC41, OD650, 24 h, E. coli filamentation project, primary screen (AID 1093);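 also: MC1000 strain lacking acrAB efflux and sulA so SOS filamentation is blocked; test concentration not given here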; conditions: E. coli DRC41 growth, higher = more signal, called active from +8 up or from −8 down
[17] = probe aLefty2 binding to arrayed compounds – biochemical, biotinylated probe, 635/667 nm fluorescence, primary screen (AID 1094); conditions: small-molecule microarray, higher = more signal;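 also: score merges spot fluorescence near 667 nm with spot signal-to-noise ratio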
[18] = tested on: Noggin (protein binding on small-molecule microarray); assay: small molecules binding Noggin protein – biochemical, 635/667 nm fluorescence, primary screen (AID 1095); conditions: 635 nm fluorescence, higher = more signal;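 also: score merges 667 nm feature fluorescence with signal to noise over triplicate slides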
[19] = target: Neurogenic locus notch homolog protein 3 (Homo sapiens) (UniProt Q9UM47); assay: small molecules binding NOTCH3 protein – biochemical, 635/667 nm fluorescence, primary screen (AID 1096); conditions: small-molecule microarray, 635 nm fluorescence, higher = more signal
[20] = probe aEGFR binding to arrayed compounds – biochemical, biotinylated probe, 635/667 nm fluorescence, primary screen (AID 1097); conditions: small-molecule microarray, higher = more signal;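 also: probe is a biotinylated anti-EGFR antibody binding compounds printed on slides; score combines fluorescence near 667 nm and signal to noise of each spot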

Sequence of Pro-neuregulin-1, membrane-bound isoform (Homo sapiens) (Q02297 whole entry, looked up, the tested form may be a part, canonical isoform): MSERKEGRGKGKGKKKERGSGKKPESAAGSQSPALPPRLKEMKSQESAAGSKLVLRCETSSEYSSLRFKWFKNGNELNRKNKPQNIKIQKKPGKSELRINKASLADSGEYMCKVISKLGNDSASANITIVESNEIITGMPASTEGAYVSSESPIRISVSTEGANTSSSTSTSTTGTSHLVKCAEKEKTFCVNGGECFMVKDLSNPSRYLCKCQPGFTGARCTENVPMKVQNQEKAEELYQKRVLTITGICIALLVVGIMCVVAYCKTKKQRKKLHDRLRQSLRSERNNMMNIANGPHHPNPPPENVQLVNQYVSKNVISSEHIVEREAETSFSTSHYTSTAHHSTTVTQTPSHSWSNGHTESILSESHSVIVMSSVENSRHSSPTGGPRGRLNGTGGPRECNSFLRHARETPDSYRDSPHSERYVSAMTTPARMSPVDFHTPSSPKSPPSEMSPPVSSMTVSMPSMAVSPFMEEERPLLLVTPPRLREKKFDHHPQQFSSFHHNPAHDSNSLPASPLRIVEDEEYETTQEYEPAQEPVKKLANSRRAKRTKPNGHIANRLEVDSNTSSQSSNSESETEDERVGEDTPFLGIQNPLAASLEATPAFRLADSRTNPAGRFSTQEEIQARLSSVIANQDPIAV
Sequence of Neurogenic locus notch homolog protein 3 (Homo sapiens) (Q9UM47 whole entry, looked up): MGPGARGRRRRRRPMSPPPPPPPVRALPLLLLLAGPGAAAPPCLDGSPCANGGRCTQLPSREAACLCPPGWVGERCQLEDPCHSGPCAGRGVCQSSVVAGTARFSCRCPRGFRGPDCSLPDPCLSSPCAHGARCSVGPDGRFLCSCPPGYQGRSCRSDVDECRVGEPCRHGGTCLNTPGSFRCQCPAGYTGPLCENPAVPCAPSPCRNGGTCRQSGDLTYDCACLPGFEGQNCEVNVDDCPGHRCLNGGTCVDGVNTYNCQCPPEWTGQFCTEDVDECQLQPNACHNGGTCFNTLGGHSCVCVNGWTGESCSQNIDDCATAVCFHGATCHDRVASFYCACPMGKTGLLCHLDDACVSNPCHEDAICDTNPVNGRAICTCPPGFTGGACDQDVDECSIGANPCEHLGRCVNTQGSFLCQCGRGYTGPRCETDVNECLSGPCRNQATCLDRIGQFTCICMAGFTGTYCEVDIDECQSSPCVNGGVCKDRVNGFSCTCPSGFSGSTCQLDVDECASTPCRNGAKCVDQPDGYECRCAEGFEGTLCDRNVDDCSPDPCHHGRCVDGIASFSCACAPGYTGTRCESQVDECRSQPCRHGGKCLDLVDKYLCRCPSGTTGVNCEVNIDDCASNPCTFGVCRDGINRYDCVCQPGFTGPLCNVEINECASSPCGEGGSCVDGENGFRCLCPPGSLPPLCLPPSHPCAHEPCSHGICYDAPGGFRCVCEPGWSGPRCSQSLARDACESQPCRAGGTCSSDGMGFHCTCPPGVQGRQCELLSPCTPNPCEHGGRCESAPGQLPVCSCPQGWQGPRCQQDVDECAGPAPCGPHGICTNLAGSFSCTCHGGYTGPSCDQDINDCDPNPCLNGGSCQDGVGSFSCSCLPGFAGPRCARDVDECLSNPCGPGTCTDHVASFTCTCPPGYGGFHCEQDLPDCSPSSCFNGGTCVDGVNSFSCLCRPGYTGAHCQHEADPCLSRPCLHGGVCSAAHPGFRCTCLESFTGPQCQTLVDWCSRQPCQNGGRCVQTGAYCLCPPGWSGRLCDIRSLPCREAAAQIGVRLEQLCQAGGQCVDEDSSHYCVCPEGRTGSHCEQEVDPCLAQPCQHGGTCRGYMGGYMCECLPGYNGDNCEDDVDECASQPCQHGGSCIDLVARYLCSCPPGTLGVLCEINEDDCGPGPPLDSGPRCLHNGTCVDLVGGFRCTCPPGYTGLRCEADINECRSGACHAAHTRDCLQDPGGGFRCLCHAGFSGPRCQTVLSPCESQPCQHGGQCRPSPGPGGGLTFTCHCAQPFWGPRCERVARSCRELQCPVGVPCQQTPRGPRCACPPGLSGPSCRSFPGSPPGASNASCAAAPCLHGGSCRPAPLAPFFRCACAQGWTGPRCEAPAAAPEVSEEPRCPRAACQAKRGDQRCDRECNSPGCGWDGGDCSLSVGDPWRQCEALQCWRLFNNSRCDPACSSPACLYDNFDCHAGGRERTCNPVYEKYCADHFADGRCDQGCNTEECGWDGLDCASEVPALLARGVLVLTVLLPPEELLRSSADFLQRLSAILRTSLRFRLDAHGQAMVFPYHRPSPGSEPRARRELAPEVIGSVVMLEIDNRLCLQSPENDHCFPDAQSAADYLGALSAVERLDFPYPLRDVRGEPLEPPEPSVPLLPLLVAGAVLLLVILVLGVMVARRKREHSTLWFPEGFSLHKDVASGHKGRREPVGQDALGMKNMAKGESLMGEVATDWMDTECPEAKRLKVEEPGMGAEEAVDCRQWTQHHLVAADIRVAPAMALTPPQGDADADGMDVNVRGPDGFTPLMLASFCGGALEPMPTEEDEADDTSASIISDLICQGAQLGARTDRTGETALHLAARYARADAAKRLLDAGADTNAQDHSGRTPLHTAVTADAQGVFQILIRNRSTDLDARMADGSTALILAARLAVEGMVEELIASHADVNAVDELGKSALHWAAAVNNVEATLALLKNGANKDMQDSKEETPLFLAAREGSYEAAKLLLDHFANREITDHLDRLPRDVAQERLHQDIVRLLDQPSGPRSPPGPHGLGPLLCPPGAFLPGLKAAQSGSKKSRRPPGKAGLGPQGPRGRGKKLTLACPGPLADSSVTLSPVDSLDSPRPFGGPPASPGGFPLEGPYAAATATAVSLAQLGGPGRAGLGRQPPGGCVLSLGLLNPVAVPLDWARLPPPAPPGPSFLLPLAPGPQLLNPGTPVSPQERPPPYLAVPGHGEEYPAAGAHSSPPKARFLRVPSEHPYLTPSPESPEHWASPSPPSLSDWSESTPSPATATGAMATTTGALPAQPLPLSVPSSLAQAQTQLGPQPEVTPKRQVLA
Sequence of Torsin-1A-interacting protein 2 (Homo sapiens) (Q8NFQ8 whole entry, looked up): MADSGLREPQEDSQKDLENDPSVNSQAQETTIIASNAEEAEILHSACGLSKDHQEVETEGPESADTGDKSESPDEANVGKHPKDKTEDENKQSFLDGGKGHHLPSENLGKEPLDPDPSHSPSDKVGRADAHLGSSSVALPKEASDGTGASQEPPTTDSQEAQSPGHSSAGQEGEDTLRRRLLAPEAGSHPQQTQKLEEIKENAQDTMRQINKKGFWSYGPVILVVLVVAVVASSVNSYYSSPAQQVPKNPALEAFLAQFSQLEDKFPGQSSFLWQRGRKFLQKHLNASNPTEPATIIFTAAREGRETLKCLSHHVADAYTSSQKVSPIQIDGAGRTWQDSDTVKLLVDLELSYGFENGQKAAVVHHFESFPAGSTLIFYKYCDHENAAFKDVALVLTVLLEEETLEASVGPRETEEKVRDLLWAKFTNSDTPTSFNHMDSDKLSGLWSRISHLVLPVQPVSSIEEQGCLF

Row | SMILES | composite z-score [1] | composite z-score [2] | composite z-score [3] | composite z-score [4] | composite z-score [5] | composite z-score [6] | composite z-score [7] | z-score [8] | composite z-score [9] | composite z-score [10] | composite z-score [11] | z-score [12] | z-score [13] | z-score [14] | composite z-score [15] | z-score [16] | composite z-score [17] | composite z-score [18] | composite z-score [19] | composite z-score [20]
1 | COCCOC(=O)N1C(=O)[C@@]2(c3cc(C#Cc4ccc(OC)cc4)ccc31)[C@H](c1ccc(OCCO)cc1)N1[C@H](c3ccccc3)[C@H](c3ccccc3)OC(=O)[C@H]1[C@@H]2C(N)=O | 0.261 | 1.24 | -0.0128 | 0.646 | 1.46 | 1.25 | 1.26 | 1.06 (inactive) | 0.851 | 0.0972 | 1.54 | 1.37 (inactive) | 1.87 (inactive) | 5.01 (inactive) | 1.64 | 1.37 (inactive) | 0.172 | 1.45 | 1.02 | 0.0593
2 | CN(C)CCCN1C(=O)[C@@]2(Cc3ccccc31)c1ccccc1C(=O)N(Cc1ccccc1)[C@H]2c1ccc(CO)cc1 | -0.0277 | 0.115 | -0.0861 | -0.492 | -0.639 | 0.466 | -0.226 | 0.878 (inactive) | 1.02 | -0.0994 | 1.12 | -0.0782 (inactive) | -1.35 (inactive) | -1.85 (inactive) | -0.42 | -1.42 (inactive) | -0.171 | 0.542 | 0.204 | -0.184
3 | [N-]=[N+]=NCc1ccccc1[C@H]1OC(c2ccc(OCCCO)cc2)=N[C@@]1(Cc1ccccc1N=[N+]=[N-])C(=O)N1CCCCC1 | 0.398 | 0.221 | 0.141 | 0.263 | 1.32 | 1.32 | 1.04 | -1.6 (inactive) | 1.41 | -0.199 | 1.53 | 0.401 (inactive) | 0.763 (inactive) | 2.23 (inactive) | 3.44 | 0.203 (inactive) | 0.352 | 0.667 | 1.12 | 0.23
4 | COCCOC(=O)N1C(=O)[C@@]2(c3cc(C#CC4(O)CCCCCC4)ccc31)[C@H](C(=O)N1CCc3cc(OC)c(OC)cc3C1)[C@H]1C(=O)O[C@H](c3ccccc3)[C@H](c3ccccc3)N1[C@@H]2c1ccccc1OCCO | -0.0526 | 1.46 | 0.119 | 0.665 | 1.15 | 0.491 | 1.22 | -0.165 (inactive) | 1.08 | 0.623 | 1.54 | 2.29 (inactive) | 1.05 (inactive) | 3.98 (inactive) | 1.39 | 1.36 (inactive) | 0.226 | 1.29 | 1.06 | 0.295
5 | C=C(COC)C(=O)CC[C@H](OC(=O)c1ccccc1-c1ccccc1C(=O)O)c1ccc(CO)o1 | -0.326 | -0.192 | -0.128 | 0.738 | -0.532 | 0.844 | 1.33 | -0.362 (inactive) | -0.118 | -0.0618 | 1.56 | -1.91 (inactive) | 0.436 (inactive) | 0.526 (inactive) | 1.37 | 0.229 (inactive) | -0.216 | 0.757 | 0.391 | -0.17
6 | Cc1ccccc1C(O)C1C=CC2C(=O)N(C)C(=O)C2N1Nc1ccc([N+](=O)[O-])cc1[N+](=O)[O-] (stereo not given) | -0.0166 | 0.14 | 0.084 | 0.922 | 1.65 | 1.65 | 1.27 | 0.248 (inactive) | 1.59 | -0.0645 | 1.56 | 0.426 (inactive) | 0.73 (inactive) | 0.969 (inactive) | 3.45 | -1.24 (inactive) | 0.25 | 0.17 | 1.08 | 0.0801
7 | CCOC(=O)C[C@H]1[C@H](OC(=O)c2ccc(C(=O)c3ccccc3)cc2)[C@@H](NC(=O)C2CCCCC2)c2cc(OCCCO)ccc2N1C(=O)Cc1ccc(OC)cc1 | 0.644 | 0.673 | 0.0007 | 0.348 | 0.376 | 0.556 | 0.207 | -1.01 (inactive) | 0.757 | 0.295 | 0.623 | -0.989 (inactive) | 0.0425 (inactive) | -0.0492 (inactive) | 0.603 | 0.332 (inactive) | 0.0044 | 0.544 | 0.88 | 0.0408
8 | O=C1C2C=CC(C(O)c3cccc4ccccc34)N(Nc3ccccc3)C2C(=O)N1c1ccccc1 (stereo not given) | -0.0673 | 0.113 | 0.127 | 0.822 | 1.61 | 1.89 | 1.19 | -1.41 (inactive) | 1.55 | -0.261 | 1.56 | 0.487 (inactive) | -0.251 (inactive) | -0.0667 (inactive) | 3.16 | -1.07 (inactive) | 0.343 | 0.428 | 1.04 | -0.0271
9 | C=CCOC(=O)[C@@H]1[C@H]2C(=O)O[C@H](c3ccccc3)[C@H](c3ccccc3)N2[C@H](c2ccc(OCCOC(=O)[C@H]3C[C@H]4C(=O)N[C@@H](Cc5ccccc5)C(=O)N4[C@H]3c3cccc(OCCO)c3)cc2)[C@@]12C(=O)Nc1ccc(I)cc12 | 0.014 | 0.548 | -0.0512 | 0.957 | 1.09 | 0.0935 | 1.31 | 2.41 (inactive) | 0.56 | -0.186 | 1.53 | 2.59 (inactive) | -2.26 (inactive) | 0.874 (inactive) | 1.93 | -1.07 (inactive) | -0.193 | 1.59 | 1.03 | 0.276
10 | COc1cccc(C)c1NC(=O)O[C@H]1[C@H](OC(=O)Nc2ccccc2)[C@H](OC(=O)Nc2ccccc2)[C@@H](OC)O[C@@H]1CO | -0.306 | 0.559 | -0.0216 | 0.401 | 1.16 | 1.64 | 1.22 | 1.59 (inactive) | 0.319 | -0.0994 | 1.55 | 0.547 (inactive) | 1.03 (inactive) | 3.23 (inactive) | 3.35 | -0.721 (inactive) | 0.0682 | 0.203 | 0.93 | -0.125
11 | CCCN1C(=O)[C@@]2(Cc3ccccc3)N=C(c3ccc(OCCCO)cc3)O[C@H]2c2ccccc21 | -0.0679 | 0.802 | -0.047 | 0.186 | 0.498 | 0.602 | 1.12 | -1.25 (inactive) | -0.0754 | -0.0573 | 1.54 | -1.46 (inactive) | -4.12 (inactive) | 1.52 (inactive) | 3.13 | 1.09 (inactive) | 0.152 | 1.29 | 1.05 | -0.0976
12 | CO[C@H]1O[C@H](CO)[C@@H](OC(=O)Nc2cccc(F)c2)[C@H](OC(=O)Nc2ccc3c(c2)OCO3)[C@H]1OC(=O)Nc1ccc2c(c1)OCO2 | -0.382 | 0.755 | 0.0094 | 0.358 | 0.893 | 0.958 | 1.17 | 6.24 (inactive) | -0.253 | -0.201 | 1.55 | 1.38 (inactive) | 1.29 (inactive) | 1.6 (inactive) | 3.25 | 1.76 (inactive) | -0.0025 | 1.07 | 0.649 | -0.142
13 | C=C[C@@H](O)[C@H]1CC(c2ccccc2)=NO1 | -0.0317 | -0.1 | -0.0692 | -0.105 | -0.138 | -0.37 | -0.262 | 1.6 (inactive) | 0.266 | 0.172 | -0.425 | -0.347 (inactive) | -0.954 (inactive) | -0.657 (inactive) | -0.141 | 1.13 (inactive) | -0.0339 | -0.174 | -0.872 | -0.0844
